# Pf Dd2 inh = blocks in vitro growth of P. falciparum Dd2 | P. falciparum Dd2 growth, SYBR Green, 72 h | Potency, µM (series often up to 28.9 µM), actives largely listed as inhibitors | 4.3% of 120,000 active | AID 1347417; active means well fitted inhibition curve with a large enough effect; further: nearly all actives have a fitted effect of over 65% in size
#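 Infected erythrocytes (Dd2, 0.3% parasitemia, 2.5% hematocrit final) are added to compound in RPMI-1640/Albumax II medium, grown 72 h at 37C in low oxygen, then lysed with saponin/Triton-X containing SYBR Green and read by fluorescence.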
# A number is an active result; i = inactive; [ ] = remark or other dose. This is one part of a sample in which hits are shown more often than they occur.
SMILES,Pf Dd2 inh
COc1ccc(NC(=O)N2CCn3nnc(CCC(=O)NC4CC4)c3C2)cc1,i
Cc1ccc(S(=O)(=O)N(C)CC2CCOC2)cc1C (configuration not stated),i[5.79 µM]
CN(CCO)CC1(O)CCCN(Cc2cccc(F)c2F)C1=O (configuration not stated),i
Cc1cccc(C(=O)N2CCC3(CC2)CC(c2ccccc2)C(=O)N3C)c1C (configuration not stated),i
CCN(CC)Cc1cnc2c(C(=O)NCc3cnn4cccnc34)cnn2c1,i
CN(C)CC(=O)N1Cc2ccccc2CC2(CCCN(CCc3ccccc3)C2)C1 (configuration not stated),5µM
COc1ccc(C(=O)N2CCCC3(C2)C(=NC2CCCC2)NC(=O)N3c2cccc(OC)c2)cc1 (configuration not stated),i
CCCN(CC1CCOC1)C(=O)c1cc(Cl)ccc1F (configuration not stated),i[5.79 µM]
Cc1cccc(OCC(=O)N2C[C@@H](CO)[C@H](c3ccncc3)C2)c1,i
CC(=O)N1CCc2ccc(C(=O)NC3CCCCCC3)cc21,i
COc1cccc(N2CC(C(=O)NCc3ccc(C(F)(F)F)cc3)NC2=O)c1 (configuration not stated),i
O=S(=O)(c1ccccc1)c1nc(-c2cccs2)oc1N1CCCCC1,i
Cc1ccc(Cl)cc1N1CCN(S(=O)(=O)c2cc(Br)cc3c2N(C(=O)C2CC2)CC3)CC1,i
COCCCNC(=O)CCc1nc(C2CCCN2S(C)(=O)=O)no1 (configuration not stated),i
COc1cccc(CN2CCC3(CC2)C(=O)NCN3Cc2ccc(Cl)cc2)c1,i
O=C(c1ccccc1)N1CCC(Oc2nccnc2N2CCOCC2)C1 (configuration not stated),i
Cc1noc([C@H]2CCN(Cc3cc(F)cc(F)c3)C[C@H]2NC(=O)C2CC2)n1,i[5.79 µM]
COc1ccc(-c2nn(C)c3sc(C(=O)N4CCN(c5ccccc5F)CC4)cc23)cc1OC,i
Cc1ccc(/C=C/C(=O)Nc2ccc3nc(N4CCC(C)CC4)cc(C)c3c2)cc1,i
O=C(c1ccc(Cl)cc1)N1CCC2(C1)C(=O)N(Cc1ccccc1)c1ccccc12 (configuration not stated),i
CCOC(=O)N1CCc2c(sc3c2c(=O)n(Cc2ccccc2)c(=O)n3Cc2ccc(C)cc2)C1,2.51µM
COc1ccc(-c2cn3c(n2)sc2cc(C(=O)NCCCN4CCCCCC4)ccc23)cc1,8.91µM
CCN(Cc1ccccc1)Cc1c(O)ccc2c(=O)c(-c3ccccc3Cl)c(C(F)(F)F)oc12,8.9µM
Nc1c(C(=O)Nc2cccc(Br)c2)sc2nc3c(cc12)N1CCC3CC1,i
CCN1c2cc(C(=O)Nc3ccc(OC)cc3OC)ccc2C(=O)N2CCCCC21 (configuration not stated),i
SMILES,Pf Dd2 inh
Cc1occc1C(=O)N1C[C@@H](CO)[C@H](c2nc(C3CC3)no2)C1,i
O=[S+]1([O-])NCC2(CCN(Cc3cncs3)CC2)Nc2ccccc21,i
O=C(c1ccn[nH]1)N1C[C@@H](COc2cccnc2)[C@H](c2ccncc2)C1,i
O=C(CN1C(=O)NC2(CCOCC2)C1=O)NCc1ccccc1,i
CCN1CC(CN(C)Cc2cn(-c3ccccc3C)nc2-c2ccc(OC)c(F)c2)CC1=O (configuration not stated),10µM
COc1ccc(OCC(=O)Nc2ccc3c(c2)nc(CCNC(=O)c2ccco2)n3C)cc1,i
Cc1cc(NC(=O)c2cc(Cl)ccc2Cl)ccc1-c1cc2ccccc2oc1=O,11.2µM
CCc1ccc(CSc2nc(-c3ccccc3F)nc3c2Cc2c(CO)cnc(C)c2O3)cc1,10µM
COc1cccc(C(=O)NC2CCN(c3cnn(C)c(=O)c3)CC2)c1OC,i
COc1ccc(NC(=O)c2ccc3c(c2)C(O)CCCCCN3C)cn1 (configuration not stated),i
COc1ccc(C(=O)Nc2nc3n(n2)C(c2ccccc2)C=C(c2ccccc2)N3)cc1 (configuration not stated),i
COCC(=O)N1CCCC(c2nc(C3CCOCC3)no2)C1 (configuration not stated),i
COCCC1(NS(C)(=O)=O)CCN(C(=O)c2ccc(OC)nc2)CC1,i
O=[S+]1([O-])NCC2(CCN(Cc3cccc(C(F)(F)F)c3)C2)Oc2ccncc21 (configuration not stated),i
O=C(Cn1nc2c(cc1=O)CCCC2)NCC1CCC(C(=O)O)CC1 (configuration not stated),i
OC1CC(c2cc(NCCCn3ccc4ccccc43)ncn2)C1 (configuration not stated),i
O=C(c1cn(-c2ccccc2)nn1)N1CCOCC(O)(CN2CCCC2)C1 (configuration not stated),i
COCCN1C[C@H]2CN(Cc3ccc(C(=O)O)cc3)CCN2C1=O,i
CN1C(=O)c2cncnc2OCC1CNC(=O)Cc1cccc(Cl)c1 (configuration not stated),i
C=Cc1ccc(Cn2c(C(=O)O)c(CNCc3ccccc3)c3ccc(C)cc32)cc1,7.94µM
COc1cccc(COC2CN(CC(C)C)C(=O)CN(C(=O)c3csc(C(C)=O)c3)C2)c1 (configuration not stated),i
COC1C(=O)N(c2cccc(F)c2)C12CCN(C(=O)CCc1c[nH]c3ccccc13)CC2 (configuration not stated),7.9µM
COc1ccccc1N1CCN(S(=O)(=O)c2cc(-c3cc(C)no3)ccc2C)CC1,i
Cc1ccc(CN2C[C@H]3CN(Cc4ccc(C(=O)O)cc4)CCN3C2=O)cc1,i
COCCC1(C(=O)O)CCN(c2ccnc3c(C(F)(F)F)cccc23)CC1,i
SMILES,Pf Dd2 inh
C=CCN1CCN(C(=O)C2N(C(C)C)C(=O)C23CCCCC3)CC1 (configuration not stated),i
Cn1c(C(=O)NCC2CC2)nc2nc(-c3ccccc3)c(Cl)cc21,i
COc1ccc(NC(=O)c2sc3nc(-c4ccc(OC)cc4)cc(C(F)(F)F)c3c2N)cc1,i
COCCN1CCC(C(=O)Nc2ccc(Oc3ccccc3F)cc2)CC1,12.6µM
COc1ccccc1CNC(=O)CCc1nc(C2CCCN2C(=O)NC(C)C)no1 (configuration not stated),i
O=C(NCCc1ccccc1)c1ccc(CSc2nc3cccnc3n2Cc2ccc(F)cc2)cc1,8.91µM
O=C(c1cc(-c2ccccc2)n[nH]1)N1CCc2c(nc(-c3ccc(F)cc3)[nH]c2=O)C1,i
Cc1ncsc1CN1C(=O)CO[C@H](c2ccc(NC(=O)c3ccc(F)cc3)cc2)[C@H]1CO,i
O=C(NC1CC1)c1ccc2nnc(-c3cccnc3)n2c1,i
COc1ccccc1CC(=O)Nc1cnc(-c2cccc(Cl)c2)nc1,i
CCOc1ccccc1C(=O)N1CCN(CCc2ccccn2)CC1,4µM
O=C(CSc1nncn2c1cc1occc12)Nc1ccc(F)c(Cl)c1,i
COc1cc(N2C(=O)CSC23C(=O)N(Cc2ccc(C)cc2)c2ccccc23)cc(OC)c1OC (configuration not stated),i
COc1cccc(-c2nc(SCC(=O)Nc3ccc4c(c3)OCO4)c(-c3ccccc3)[nH]2)c1,i
Cn1nnnc1SCCCNCc1cc(Br)ccc1OCc1ccccc1F,7.9µM
CCCS(=O)(=O)N1CCC2(CC1)C(OC)CN2c1cccc(F)c1 (configuration not stated),i
COCCC1(NC(=O)c2ccccc2)CCN(Cc2cn[nH]c2-c2cccs2)CC1,8.91µM
Cc1c(Cl)cccc1NC(=O)CN1C(=O)NC2(CCOCC2)C1=O,i
CC(C)(C)C(=O)Nc1nc2c(s1)C[C@@H]1[C@](C)(CO)[C@H](O)CC[C@@]1(C)[C@@H]2CC(=O)NC1CC1,i

# Screening results (PubChem BioAssay)
